Data from PubChem BioAssay (NCATS).
Inconclusive results are not listed. Unmarked numbers belong to inactive results. Calls of active or inactive are those of the source. Calls come from the whole dose curve; as a rule, active = well fitted inhibition curve with a large enough effect; inconclusive = small, poorly fitted or top-dose-only effect; inactive = no such curve, though single readings can be large or run the other way.

Molecular target: Retinal dehydrogenase 2 (Homo sapiens) (UniProt O94788)
Experiment: qHTS for Inhibitors of the Aldehyde Dehydrogenase Family (ALDH1A2) Confirmation screens (AID 2061314); note: nearly all actives have a fitted effect of over 65% in size
Details: ALDH1A2 enzyme inhibition qHTS confirmation; series mostly up to 45.9 µM; activity, negative = inhibition: at the top concentration
% is set by controls: 0 for no effect and ±100 for the full control effect; potency is the fitted concentration of half-maximal effect.

| Structure (SMILES) | outcome | activity, negative = inhibition | Potency |
| --- | --- | --- | --- |
| CCC(=O)Nc1ccc(S(=O)(=O)NCc2ccc3c(c2)CCN3C(=O)c2ccc(C)cc2)cc1 | inactive | – | – |
| O=C(O)c1ccc2c(c1)C(=O)N(CCc1ccc(O)cc1)C2=O | – | -9.92% | – |
| O=C(C1CCN(Cc2ccccc2-c2ccccc2F)CC1)N1CCN(Cc2ccccc2)CC1 | inactive | – | – |
| CN1CCN(c2ccc(NC(=O)CN(C)Cc3c(O)ccc4ccccc34)cc2)CC1 | – | – | 7.12 µM (active) |
| Cn1sc(=O)n(Cc2ccccc2)c1=O | – | – | 8.96 µM (active) |
| Cc1nc(C(C)Nc2ncnc3ccc(-c4ccc5c(c4)OCO5)cc23)cs1 (configuration not stated) | – | -16.5% | – |
| CC(C)(C)c1ccc(S(=O)(=O)c2cnc(SCC(=O)Nc3ccc(F)c(Cl)c3)[nH]c2=O)cc1 | – | – | 14.2 µM (active) |
| NC(=O)C1CCN(c2nc(-c3ccc4ccccc4c3)cs2)CC1 | – | -4.59% | – |
| Cc1cc(C)nc(NC(=S)N2CCN(c3ccc4cn(C)nc4c3)CC2)c1 | – | – | 12.7 µM (active) |
| COc1cc(NS(=O)(=O)c2cccc([N+](=O)[O-])c2)c2ncccc2c1 | – | – | 3.18 µM (active) |
| Cc1ccc(CCN2C(=O)c3ccc(C(=O)O)cc3C2=O)cc1 | – | 0.817% | – |
| CN(C)c1ccc(-c2cc[nH]c(=O)c2N)cc1 | – | – | 0.225 µM (active) |
| CC(C)CCN(C)Cc1ccc(-c2ccccc2)cc1 | – | -16.9% [at 86.5 µM] | – |
| O=S1(=O)N=C(Oc2cccc3ccccc23)c2ccccc21 | – | – | 12.7 µM (active) |
| COc1ccc(-c2nc(CCNC(=O)c3c(F)cccc3Cl)cs2)cc1 | inactive | – | – |
| O=C(Cc1ccc(F)cc1)Nc1cccc(-c2nc3cccnc3s2)c1 | – | -10.5% | – |
| Cc1oc(-c2ccccc2F)nc1CS(=O)(=O)CC(=O)N1CCN(c2cccc(C(F)(F)F)c2)CC1 | – | -16.1% | – |
